# Screening data as filed in PubChem.
# VP16 counter: VP16 counterscreen qHTS for inhibitors of ROR gamma transcriptional activity | AID 2546, 2010 | Potency, µM (highest dose often 53.6 µM), without a hit: at the top dose activity, negative = inhibition, most hits filed as inhibitors | actives 3.5% (n = 310,000) | Drosophila S2 Gal4-VP16 UAS-luciferase, luminescence, 20 h;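 note: Gal4-VP16 expression switched on by copper sulfate through the metallothionein promoter; potency is the fitted concentration of half-maximal effect; % is set by controls: 0 for no effect and ±100 for the full control effect; nearly all actives have a fitted effect of over 50% in size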
# RORgamma inh: qHTS for inhibitors of ROR gamma transcriptional activity; Nuclear receptor ROR-gamma (Mus musculus), P51450; Drosophila S2 Gal4-RORgamma UAS-luciferase reporter, 20 h; Potency, µM (doses to about 53.6 µM), without a hit: at the top dose activity change, negative = inhibition, usual class: inhibitors; actives 5.4% (n = 310,000); AID 2551, 2010; note: potency is the fitted concentration of half-maximal effect; % is set by controls: 0 for no effect and ±100 for the full control effect; nearly all actives have a fitted effect of over 60% in size
#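 Using a luciferase readout, inhibitors were identified by reduced reporter activity in Drosophila cells coexpressing a copper-inducible Gal4–ROR gamma fusion and UAS-driven Photinus luciferase, incubated 20 hr after 700 uM copper sulfate.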
# TRPV1 PAM: HTS Assay for Compounds that Act as Potentiators of the Vanilloid Receptor 1; Transient receptor potential cation channel subfamily V member 1 (Homo sapiens), Q8NER1; TRPV1-expressing cells, Fluo-8 calcium influx, capsaicin EC20 potentiation; potentiation, % at 8.33 µM; actives 0.02% (n = 320,000); in the data active = potentiation above about 80%; inconclusive = between about 30% and that limit; note: 0% is about no effect
# Target sequence (Q8NER1 whole entry, looked up): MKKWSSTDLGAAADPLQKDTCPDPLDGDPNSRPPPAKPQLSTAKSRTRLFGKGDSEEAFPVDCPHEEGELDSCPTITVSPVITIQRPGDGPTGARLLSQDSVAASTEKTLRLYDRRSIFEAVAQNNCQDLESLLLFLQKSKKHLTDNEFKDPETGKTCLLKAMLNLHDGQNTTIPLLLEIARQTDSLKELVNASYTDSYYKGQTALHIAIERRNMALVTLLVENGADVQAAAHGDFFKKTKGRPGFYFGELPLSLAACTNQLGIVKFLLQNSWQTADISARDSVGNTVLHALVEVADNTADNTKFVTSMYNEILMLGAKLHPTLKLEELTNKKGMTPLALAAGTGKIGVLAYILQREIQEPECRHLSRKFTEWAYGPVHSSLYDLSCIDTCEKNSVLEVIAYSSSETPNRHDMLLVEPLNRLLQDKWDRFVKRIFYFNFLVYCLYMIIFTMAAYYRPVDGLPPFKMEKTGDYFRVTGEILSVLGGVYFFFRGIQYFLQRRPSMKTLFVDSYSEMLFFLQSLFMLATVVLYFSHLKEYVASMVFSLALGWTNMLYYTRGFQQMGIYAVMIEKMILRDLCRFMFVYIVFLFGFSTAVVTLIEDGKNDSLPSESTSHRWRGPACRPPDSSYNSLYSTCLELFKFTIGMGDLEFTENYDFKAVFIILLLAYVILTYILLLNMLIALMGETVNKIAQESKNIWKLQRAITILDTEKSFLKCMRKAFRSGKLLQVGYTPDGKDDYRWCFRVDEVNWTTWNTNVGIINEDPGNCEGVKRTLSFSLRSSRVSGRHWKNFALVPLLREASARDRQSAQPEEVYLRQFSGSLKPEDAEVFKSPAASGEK
#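 TRPV1-expressing cells were cultured overnight at 35.5C and loaded with Fluo-8 calcium dye for 40 to 90 min at room temperature. After a 10 s baseline, compound was added and calcium influx was read kinetically for 3 min (ex 480/em 520 nm).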
# TRPV1 ag: HTS Assay for Compounds that Act as Agonists of the Vanilloid Receptor 1. Transient receptor potential cation channel subfamily V member 1 (Homo sapiens), Q8NER1. TRPV1-expressing cells, Fluo-8 calcium influx, agonist mode. activation, % at 8.33 µM. actives 0.19% (n = 320,000). AID 540275, 2011; in the data active = activation above about 80%; inconclusive = between about 30% and that limit; note: 0% is about no effect
#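 Fluo-8 calcium influx in TRPV1-expressing cells, kinetic read (ex 480/em 520 nm). Compound added and read 3 min for agonist activity, followed by capsaicin at EC20 final and 2 min further read for enhancement.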
# uPA generation: qHTS for Inhibitors of Cell Surface uPA Generation. cell surface uPA generation assay, qHTS. AID 540303, 2011. Potency, µM (titrated, usually from 38.3 µM), for the others: top-dose activity change, negative = inhibition, most hits filed as inhibitors. actives 0.31% (n = 330,000); active = well fitted inhibition curve with a large enough effect; inconclusive = small, poorly fitted or top-dose-only effect; inactive = no such curve, though single readings can be large or run the other way; tested in mouse RAW 264.7 cells; note: potency is the fitted concentration of half-maximal effect; % is set by controls: 0 for no effect and ±100 for the full control effect; nearly all actives have a fitted effect of over 55% in size
# Active calls of the source: *; ? = inconclusive; . = not tested or not shown; [ ] = dose if it differs, or a comment. The list is not random: actives were taken first. Their share in the collection is about 5.8%. Unless noted, calls come from the whole dose curve; as a rule, active = well fitted curve in the direction sought with a large enough effect; inconclusive = small, poorly fitted or top-dose-only effect, or another doubt; inactive = no such curve, though single readings can be large; an effect the other way counts as inactive or inconclusive.
SMILES,VP16 counter,RORgamma inh,TRPV1 PAM,TRPV1 ag,uPA generation
CCC(=O)NC(c1ccccc1OC)c1ccc2cccnc2c1O (stereo unspecified),5.01µM*,5.01µM*,4.4,-1.3,-14.1%
COc1ccc(OC)c(C(=O)N/N=C/c2ccccn2)c1,1.4%,27.3%,5.0,2.6,-25.9%
O=C(O)c1ccc(Cl)c(S(=O)(=O)NC(Cc2ccccc2)C(=O)O)c1 (stereo unspecified),-14.3%,11.4%,-5.4,-2.5,2.6%
COc1ccc2c(CC(=O)NC3CCCc4ccccc43)coc2c1 (stereo unspecified),-0.6%,?,3.1,4.7,2.7%
COc1ccc2ccccc2c1/C=N/NC(=S)NCCN1CCOCC1,4.47µM*,4.47µM*,7.7,-1.7,-1.4%
N=c1ccn(Cc2c(Cl)cccc2Cl)cc1,10µM*,?,-5.3,1.6,-6.6%
O=C(CCCn1c(=S)[nH]c2ccc(Br)cc2c1=O)N1CCN(c2ccccn2)CC1,?,7.08µM*,.,.,.
CCCC[C@@H](C)/C=C(C)/C=C(\C)C(=O)NC1=C[C@@](O)(/C=C/C=C/C=C/C(=O)NC2=C(O)CCC2=O)[C@@H]2O[C@@H]2C1=O,1.26µM*,0.447µM*,.,.,.
COc1cccc(N2CCN(C(=S)Nc3ccccc3)CC2)c1,?,-12.7%[1.91 µM],-7.0,3.3,-6.6%
Cc1cccc(N2CCN(C(=O)CCN3C(=S)NC(C)(C)CC3C)CC2)c1C (stereo unspecified),?,4.47µM*,-1.3,3.1,-3.7%
CCCCCn1c(=O)[nH]c2cc(C(=O)NCCN(CC)CC)ccc2c1=O,-5.6%,13.1%,-11.9,0.0,-1.6%
S=C1NC[C@H](CC2CCCCC2)N1CCc1cccc2ccccc12,0.631µM*,0.251µM*,-13.6,3.8,18.8%
CC(=O)c1sc(NC(=O)C=C(C)C)nc1C,10.4%,21.8%,?,6.5,-4.9%
CN(C)C(=O)c1ccc(-c2ccc3ncnc(NC4CCNCC4)c3c2)cc1,1.7%,17.9%,.,.,.
COCCCN=C1NN=C(c2cc(C)n(-c3ccccc3)c2C)CS1,-4.3%,-4.7%,0.0,-0.8,-1.8%
O=S(=O)(NC(=S)c1ccccc1)c1ccc(F)cc1,?,11.2µM*,23.0,-0.2,2.6%
Cc1cc(C)nc(N2CCCC(C(=O)NC3CC3)C2)n1 (stereo unspecified),1.2%,2.5%,-0.8,1.0,-1.9%
CCC/C=C/C1C(=O)C2OC2C2(OCC(CC)(CC)CO2)C1CO (stereo unspecified),-27.4%[10 µM],?,.,.,.
COc1cc2nc(SCc3ccc(Cl)cc3Cl)n(Cc3cccs3)c(=N)c2cc1OC,15.8µM*,?,28.7,-5.9,5.2%
Cn1cccc1-c1cc(C(=O)N/N=C/c2ccccc2Cl)[nH]n1,?,18.9%,12.6,-0.3,2.4%
COC(=O)[C@H](Cc1ccccc1)NC(=O)O[C@@H]1C(=O)c2cc(Br)ccc2O[C@H]1c1cccc(OC)c1,4.5%,?,9.0,0.3,.
CC(=O)c1ccc(S(=O)(=O)NCCc2csc(-c3cccnc3)n2)cc1,-5.4%,?,-0.6,-0.3,-1.0%
Cc1ccccc1C(=O)N/N=C/c1ccncc1,-0.1%,-4.7%,-5.5,-0.3,-0.5%
Cc1cccc(-c2n[nH]c(=S)n2/N=C/c2ccco2)c1,?,8.91µM*,13.7,0.1,-7.1%
Cc1ccc(NC(=S)c2nc3ccccc3[nH]2)cc1,7.94µM*,3.16µM*,-7.9,?,-13.0%
SMILES,VP16 counter,RORgamma inh,TRPV1 PAM,TRPV1 ag,uPA generation
CCCN1CNC(=S)N(c2cccc(C)c2C)C1,?,10µM*,2.1,-1.3,.
CC1(C)CC(=O)c2sc(NC(=O)c3ccccc3)nc2C1,6.3%,55.6%,-18.5,?,.
Cc1cnc(C(=O)Oc2c(C)ccc(C)c2C)cn1,4.1%,1.1%,2.2,2.3,-7.1%
O=C(O)c1ccc(NCc2nc3ccccc3n2Cc2ccccc2)cc1,18.9%,1.9%,2.2,-1.7,-1.0%
CC(=O)c1cccc(NC(=O)CCc2nnc3ccc(N4CCOCC4)nn23)c1,0.9%,-20.4%,-3.5,8.1,1.1%
COc1ccc2[nH]cc(CCNc3ccnc(-c4ccoc4)n3)c2c1,5.4%,26.5%,.,.,.
O=C(O)c1ccc(Nc2nc3c(s2)CCCC3)cc1,3.55µM*,1.26µM*,5.5,0.4,13.9%
COC(=O)/C(Cc1cc(Br)c(OC)c(Br)c1O)=N/O,6.9%,-2.4%,.,.,.
CC(=O)c1c(C)oc2c1C(=O)c1ccccc1C2=O,15.8µM*,3.98µM*,4.9,-1.7,-8.8%
Cc1ccc2nc(SCC(=O)Nc3ccc4c(c3)CCC4)[nH]c2c1,11.2µM*,?,-7.0,?,-0.8%
CCC(=O)N/C(N)=N/c1nc2ccccc2o1,?,12.6µM*,-1.4,3.2,-0.5%
CN(Cc1ccccc1)C(=S)NC(=O)c1cccs1,0.251µM*,0.316µM*,-4.8,12.5,-1.7%
COc1ccc(C(c2c(C)[nH]n(C(N)=S)c2=O)C(C#N)C#N)cc1 (stereo unspecified),4.47µM*,4.47µM*,-2.8,-1.8,-6.5%
CC1CCCCN1S(=O)(=O)c1ccc(C(=O)Nc2nnc(-c3ccccc3Cl)o2)cc1 (stereo unspecified),0.501µM*,0.708µM*,9.8,3.6,-9.2%
COc1ccc(C=O)cc1CSc1ccccn1,3.6%,-2.6%,2.0,4.5,3.7%
CCN(CC)c1ccc(/C=C/C(=O)c2ccc(Br)cc2)cc1,-7.0%,?,4.2,122.8*,2.9%
CC(=O)NC(c1ccc(C)cc1)c1cc(Cl)c2cccnc2c1O (stereo unspecified),0.631µM*,1.12µM*,2.2,0.4,-14.7%
O=C(CSc1nnc(-c2ccco2)o1)c1ccccc1Cl,?,3.98µM*,-13.4,7.1,-3.8%
O=C(NN=C(Cc1ccccc1)Cc1ccccc1)c1ccccc1O,?,3.55µM*,1.8,?,3.2%
S=C1NC[C@H](Cc2ccccc2)N1CCCCC1CCCCC1,5.01µM*,0.708µM*,10.0,5.6,15.1%
CCNC(=S)NNC(=O)c1cc(-c2ccc(OC)cc2)nc2ccccc12,3.55µM*,1.41µM*,-4.7,18.9,-13.8%
COc1ccc(NC2c3ccccc3C(=O)N2Cc2ccc3c(c2)OCO3)cc1 (stereo unspecified),?,?,2.8,102.2*,3.4%
Cc1nc(NC(=S)NC(=O)COc2ccc(Cl)cc2)ccc1Br,-6.2%,-35.4%,-3.2,3.7,-21.5%
CC(=O)c1cccc(NC(=S)N2CCc3ccccc32)c1,?,?,-9.8,11.4,4.8%
CN(C(=O)c1cccc(NC(=O)c2cccs2)c1)c1ccccc1,-13.4%,-15.8%,24.0,-3.1,8.4%
COc1cc(C(=O)N/N=C/c2sc(=O)n(-c3ccccc3)c2Cl)cc(OC)c1OC,?,-19.8%,-0.5,-10.1,-1.6%
